HCV inh: inhibitors of hepatitis C virus infection; Huh7.5.1 HCVcc-Cre infection, luciferase reporter, 44 h; Potency, µM (doses to about 41.8 µM), without a hit: top-dose activity change, negative = inhibition, usual class: inhibitors; 3.4% of 340,000 active; active = well fitted inhibition curve with a large enough effect; inconclusive = small, poorly fitted or top-dose-only effect, or another doubt; inactive = no such curve, though single readings can be large or run the other way; note: potency is the fitted concentration of half-maximal effect; % is set by controls: 0 for no effect and ±100 for the full control effect
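Whole-lifecycle infectious HCVcc-Cre system; cells 1,000/well, compound then virus (~0.5 moi) added 4 h after plating, 44 h culture. Luciferase read 15 sec following 15 min substrate incubation, room temp.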
SARS PLpro yeast: SARS-CoV PLP inhibition in yeast. 0.19% of 330,000 active. Potency, µM (highest dose often 32.9 µM), for the others: at the top dose activity, positive = growth rescue, hits mostly activators. S. cerevisiae expressing SARS-CoV PLpro, growth rescue. AID 485353; calls by dose curve; note: potency is the fitted concentration of half-maximal effect; 0% is about no effect; nearly all actives have a fitted effect of over 55% in size
Marburg entry inh: Marburg virus entry inhibition | Marburg virus pseudotyped entry inhibition, cell reporter | Potency, µM (doses to about 37.8 µM), for inactives: at the top dose activity change, negative = inhibition, most hits filed as inhibitors | 1.8% of 300,000 active; calls by dose curve; tested in HEK293 cells; note: potency is the fitted concentration of half-maximal effect; % is set by controls: 0 for no effect and ±100 for the full control effect
HCMV inh: inhibitors of human cytomegalovirus. HFF cells, HCMV-luciferase reporter, 72 h; stronger effect = lower value. activity change, negative = inhibition, % at 57.5 µM. 4.5% of 410,000 active; in the data active = activity change below about -60%; inconclusive = no clear call, values can overlap the other calls; inactive = above about -39%; note: % is set by controls: 0 for no effect and ±100 for the full control effect
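HFF cells seeded 16 h at 37C, treated with compounds, infected with luciferase-reporter HCMV at MOI 1 PFU/cell; luciferase read at 72 h post infection, normalized to buffer-only and Salinomycin controls.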
FMDV inh: foot and mouth disease virus antiviral activity; 1.2% of 410,000 active; Potency, µM (titrated, usually from 57.9 µM), for the others: at the top dose activity change, negative = inhibition, most hits filed as inhibitors; FMDV antiviral cell-based qHTS; calls by dose curve; tested in HEK293T cells; note: read-out not given here; potency is the fitted concentration of half-maximal effect; % is set by controls: 0 for no effect and ±100 for the full control effect; nearly all actives have a fitted effect of over 45% in size
Lassa entry inh: Lassa virus entry inhibition; Potency, µM (highest dose often 37.9 µM), inactives show at the highest dose activity change, negative = inhibition, hits mostly inhibitors; 1.2% of 300,000 active; Lassa virus pseudotype entry inhibition, cell reporter; AID 540256; calls by dose curve; tested in HEK293 cells; note: potency is the fitted concentration of half-maximal effect; % is set by controls: 0 for no effect and ±100 for the full control effect; nearly all actives have a fitted effect of over 50% in size
Numbers without * were called inactive; ? = inconclusive; nt = no result given; [ ] = another dose, or the depositor's remark. Rows were chosen to be rich in hits. Some 8% of all compounds tested hit in one or more screens of this group.

SMILES | HCV inh | SARS PLpro yeast | Marburg entry inh | HCMV inh | FMDV inh | Lassa entry inh
COc1ccc2c(=O)c(OC)c(-c3ccccc3)oc2c1 | nt | nt | nt | nt | 11% | nt
C=C(C)Cn1c(SCC(=O)Nc2cccc(C)c2)nc2sc3c(c2c1=O)CCCC3 | nt | nt | 6%[46.1 µM] | 6 | -1% | -2%[46.1 µM]
Clc1ccc2c(N/N=C/c3ccc(Br)cc3)ccnc2c1 | 11µM* | -81% | 3.3µM* | -73* | -33% | ?
COC(=O)CC=C[C@@H](C)[C@@H](COc1ccccc1Br)OC | nt | nt | 12%[14.2 µM] | nt | nt | nt
CN(CC(=O)Nc1ccccc1Cl)C(=O)c1cc(C2CC2)nn1-c1ccccc1 | -14% | 6% | nt | -18 | -15% | nt
Cc1cccn2c(=O)c3cc(C(=O)NCCc4ccccc4)c(=N)n(Cc4ccco4)c3nc12 | ? | 1% | ? | ? | -5% | ?
CC[n+]1c(-c2ccccc2)c2cc(N)ccc2c2ccc(N)cc21 | ? | nt | ? | -100* | 40µM* | ?
CCOC(=O)C1=C(C)NC(=O)NC1c1ccc(-c2ccc(Cl)cc2)o1 (stereo unspecified) | ? | 0% | ? | 9 | ? | -3%
COc1ccc2nc(C)cc(SCC(=O)N/N=C/c3ccc(O)cc3O)c2c1 | 13µM* | ? | ? | -21 | ? | ?
COc1ccc(CN2CCN(C(=O)Cn3c(=O)oc4cc(Cl)ccc43)CC2)c(OC)c1OC | 3.5µM* | 0% | nt | ? | -26% | nt
CC(=O)OC1C(O)C(C)OC(OC2C(OC(=O)C3CCC4C(C3)OC3(CC(OC(=O)/C=C/c5ccccc5)C(C)CO3)C43CO3)OC(C)C(O)C2OC(C)=O)C1O (stereo unspecified) | ? | nt | ? | -98* | ? | ?
COc1ccc(OCC(=O)Nc2cccc(-c3nc4ccccc4o3)c2)cc1 | 10µM* | 8% | -14% | 20 | -1% | 3%
Cc1noc(/C=C/c2ccccn2)c1[N+](=O)[O-] | -6% | -25% | ? | -102* | -26% | ?
Cn1nc(C(F)(F)F)c(/C=N/OC(=O)c2ccccc2)c1SCc1ccc(Cl)cc1 | ? | -2% | ? | -72* | -9% | 2%
N#Cc1nc(COc2ccc(Cl)cc2)oc1NCc1ccc2c(c1)OCO2 | 10µM* | -1% | 6%[46.1 µM] | 3 | 0% | -4%
S=C(NCC1CCCO1)N1CCN(c2nc(-c3ccc(Cl)cc3)cs2)CC1 (stereo unspecified) | ? | -3% | ? | -63* | 16µM* | ?
CC(C)C[C@@H](C(=O)NC1CC1)N1C(=O)N2CCc3c([nH]c4ccccc34)[C@@]2(C)C1=O | -29% | 5% | nt | 14 | -26% | nt
CCC(C)NC(=S)N1CCN(C)CC1 (stereo unspecified) | 10% | -5% | -6%[46.1 µM] | -29 | 4% | 0%
Cn1c(SCC(=O)N/N=C/c2ccc([N+](=O)[O-])s2)nnc1-c1ccc(Cl)cc1 | ? | -61% | 12µM* | -33 | ? | ?
CCOC(=O)c1c(NC(=O)c2c(C(=O)O)cccc2[N+](=O)[O-])sc2c1CCCC2 | -12% | -2% | 24% | 2 | -1% | 3%
Nc1nc(N(Cc2ccccc2)Cc2ccccc2)nc(C(F)(F)F)n1 | ? | -6% | nt | 14 | ? | nt
CN(CC(=O)Nc1ccccc1C(F)(F)F)C(=O)c1cc(-c2cccs2)nn1-c1ccccc1 | ? | -2% | 2% | -13 | -26% | -1%
CCCc1cc(C(=O)Nc2ccc(C(=O)c3ccc(C)cc3)cc2)n(C)n1 | 10µM* | -4% | ? | -24 | -29% | ?
Cc1cccc(C)c1NC(=O)C1N=Cc2ccccc2N=C1c1cccc(Br)c1 (stereo unspecified) | nt | nt | nt | 35 | nt | nt
Cc1cccc(C)c1NS(=O)(=O)c1cc2c3c(c1)CC(=O)N3CCC2 | -11% | 15% | nt | -65* | 0% | nt
SMILES | HCV inh | SARS PLpro yeast | Marburg entry inh | HCMV inh | FMDV inh | Lassa entry inh
Cc1cc(C)c2nc(N(CCCN(C)C)C(=O)c3ccc4c(c3)OCCO4)sc2c1 | 11µM* | -3% | ? | ? | -24% | ?
CCCN(CC(=O)Nc1ccccc1OC)C(=O)c1ccc2[nH]c3c(c2c1)CC(C)CC3 (stereo unspecified) | 7.9µM* | -2% | ? | -4 | ? | ?
O=Cc1ccccc1Cl | nt | nt | nt | -23 | nt | nt
O=C(c1ccco1)N1CCN(C2CN(Cc3ccc([N+](=O)[O-])cc3)S(=O)(=O)C2)CC1 (stereo unspecified) | nt | nt | nt | 0 | ? | -9%[46.1 µM]
CCCC[C@H](CCC(=O)Nc1ccc(C(=O)OCC)cc1)C(=O)O | nt | nt | 2% | nt | nt | nt
Cc1ccc(NC(=O)c2c(C)oc3ncnc(N4CCCCC4)c23)c(C)c1 | nt | nt | nt | -20 | -22% | 3%[46.1 µM]
CC1CCN(c2oc(-c3ccc(COc4ccc(Cl)cc4)o3)nc2C#N)CC1 | nt | nt | -1%[46.1 µM] | -12 | -19% | 9%[46.1 µM]
Cn1c(=O)c2c(nc(N/N=C/c3cccnc3)n2Cc2ccc(F)cc2)n(C)c1=O | -3% | 1% | 0%[46.1 µM] | -7 | -18% | ?
Cc1ccccc1C(=O)Nc1cccc(-c2cn3ccccc3n2)c1 | 14µM* | -3% | ? | -28 | ? | ?
COc1ccc(-c2nc(CN3CCC(c4ccccc4)CC3)c(C)o2)cc1OC | ? | 0% | ? | -65* | -15% | -2%[46.1 µM]
CC(C)c1ccc(-n2c(-c3ccccc3)c[n+]3c2CCc2ccccc2-3)cc1 | ? | -2% | ? | -98* | 11µM* | 3.2µM*
O=C(OCc1nc2ccccc2s1)c1cccs1 | 15% | nt | 16% | -62* | 11% | 5%
CC(C)c1ccc(CNc2nc(-c3ccco3)nn2S(=O)(=O)c2ccc3ccccc3c2)cc1 | nt | nt | 23%[46.1 µM] | 25 | 24% | 0%[46.1 µM]
O=C1N(c2ccccc2)CCN1c1ccccc1 | 5% | 0% | nt | 57 | 0% | nt
Cc1cc(C)c(S(=O)(=O)N2CCN(C(=O)c3cc4ccccc4oc3=O)CC2)c(C)c1 | ? | 1% | nt | -102* | -26% | nt
Cc1ccc(C(=O)CSc2ncnc3ccccc23)o1 | 4% | -1% | ? | -60* | 8% | ?
CCN(CC)C(=O)c1ccc(NC(=O)CCn2nc(-c3ccc(C)cc3)c3ccccc3c2=O)cc1 | nt | nt | ? | -65* | ? | ?
COc1cc(/C=C/C(C)=NNc2ccccc2)ccc1O | ? | nt | ? | -61* | 3% | -27%[46.1 µM]
CCOc1ccc(C2=C(C=C(C#N)C#N)C(c3ccccc3)c3ccccc3O2)cc1 (stereo unspecified) | ? | 6% | -14% | 60 | 0% | -20%
CCc1nc2c(OCc3cccc(Cl)c3)cccn2c1N(C)C(=O)c1ccc(C)cc1 | nt | nt | nt | -6 | nt | nt
Oc1cc2c(cc1O)[C@@H]1c3ccc(O)c(O)c3OC[C@]1(O)C2 | nt | nt | ? | nt | -17% | nt
CCc1ccc(OC(=O)c2sc3ncn(Cc4cccc(F)c4)c(=O)c3c2C)cc1 | nt | nt | nt | 14 | 0% | 4%[46.1 µM]
O=C(Cn1cnc2c(nnn2Cc2ccccc2F)c1=O)N1CCN(c2ccccc2)CC1 | -3% | 4% | 14% | ? | nt | 15%
